D2 ag-1 = HTS Assay for Allosteric Agonists of the Human D2 Dopamine Receptor: Primary Screen for Agonists | HEK293 T-REx D2 cells, calcium flux agonist mode | activation, % at 2 µM | 340,000 tested, 0.53% active | AID 485358, 2010;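 active = activation over 3 SD above normal in the single-dose calcium agonist read, cut at about 30% in these data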; also: 0% is about no effect
Target sequence (P14416 whole entry, looked up): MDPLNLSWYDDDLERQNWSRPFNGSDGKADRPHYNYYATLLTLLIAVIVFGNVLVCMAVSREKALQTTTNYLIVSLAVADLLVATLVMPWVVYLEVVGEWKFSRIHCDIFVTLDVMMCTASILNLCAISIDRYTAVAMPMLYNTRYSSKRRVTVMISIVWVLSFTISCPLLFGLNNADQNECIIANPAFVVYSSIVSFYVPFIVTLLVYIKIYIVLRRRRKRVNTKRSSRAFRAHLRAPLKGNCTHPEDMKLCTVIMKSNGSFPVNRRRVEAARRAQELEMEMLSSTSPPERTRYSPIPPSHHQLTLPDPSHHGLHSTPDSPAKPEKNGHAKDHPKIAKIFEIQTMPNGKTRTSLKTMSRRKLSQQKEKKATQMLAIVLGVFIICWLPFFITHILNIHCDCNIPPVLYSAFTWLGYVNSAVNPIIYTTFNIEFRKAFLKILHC
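HEK293 Trex D2 cells, tetracycline-induced, o/n 30 C 5% CO2; no-wash Ca dye, RT 30–90 min; 10-cycle baseline, 23 nl cpd added, kinetic Ca read 180 s; agonist hits = positive Ca response.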
D2 PAM-1 = HTS Assay for Positive Allosteric Modulators of the Human D2 Dopamine Receptor: Primary Screen for Potentiators. D(2) dopamine receptor (Homo sapiens), P14416. HEK293 T-REx D2, calcium flux, EC20 dopamine potentiation. potentiation, % at 10 µM. 340,000 tested, 0.34% active. AID 485347, 2010;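 active = potentiation over 3 SD above the plate norm, cut at about 30% in these data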; also: 0% is about no effect
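Primary screen. Calcium kinetics in induced HEK293 T-REx D2 cells: compound pre-addition 180 s, EC20 dopamine, 180 s more.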
D2 antag = HTS Assay for Allosteric Antagonists of the Human D2 Dopamine Receptor: Primary Screen for Antagonists | D(2) dopamine receptor (Homo sapiens), P14416 | HEK293 TREx D2 cells, calcium flux, dopamine EC80 | inhibition, % at 10 µM | 340,000 tested, 2% active; in the data active = inhibition above about 30%; inactive = below that, where a call was filed; also: 0% is about no effect
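Tetracycline-induced HEK293 T-REx cells expressing D2 force-coupled to calcium signalling were dye-loaded, exposed to compound for 180 s, then challenged with an EC80 of dopamine; calcium flux was followed kinetically for a further 180 s.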
D2 PAM-2 = Beta-Arrestin HTS for Positive Allosteric Modulators of the Human D2 Dopamine Receptor: Potentiators; D(2) dopamine receptor (Homo sapiens), P14416; DiscoveRx D2 beta-arrestin cells, luminescence, 90 min; 100% = 57 uM dopamine signal; potentiation, % (test concentration not listed); 360,000 tested, 0.23% active; in the data active = potentiation above about 50%; inconclusive = mostly about 30% to 49%
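D2 cells co-treated with compound plus 50 nM dopamine (EC20) for 90 min at 37 deg C to detect potentiation. Beta-arrestin recruitment was read as enzyme-fragment luminescence after 1 h at ambient temperature. Full response was set by 57 uM dopamine.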
D2 ag-2 = Beta-Arrestin HTS for Positive Allosteric Modulators of the Human D2 Dopamine Receptor: Agonists. D(2) dopamine receptor (Homo sapiens), P14416. DiscoveRx PathHunter D2 beta-arrestin, luminescence, 90 min; 100% = 57 uM dopamine signal. activation, % (test concentration not listed). 360,000 tested, 0.084% active; in the data active = activation above about 40%; inconclusive = between about 15% and that limit
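DiscoveRx PathHunter D2 beta-arrestin cells (2,100/well) attached overnight, then compound-stimulated 90 min at 37 C in HBSS/10 mM HEPES/0.1% Tween-20 buffer; beta-galactosidase complementation read by luminescence after 1 h at ambient temperature. Dopamine 57 uM final (EC100) as control.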
Active calls of the source: *; u = inconclusive; x = no result shown. Hits are enriched below; roughly 2.4% of the tested compounds scored in any of these assays.

SMILES	D2 ag-1	D2 PAM-1	D2 antag	D2 PAM-2	D2 ag-2
O=C(O)Cc1sc(Nc2ccccc2Cl)nc1-c1ccccc1	0	-1	x	x	x
COC(=O)C(C)Sc1nnc(SC(C)C(=O)OC)s1 (configuration not stated)	-1	21	40*	-14	-3
CCOC(=O)c1cnc(-n2nc(C)cc2C)nc1NCCc1ccccc1	0	-1	34*	-8	-4
CCCc1cc(=O)[nH]c(SC(C)C(=O)N2c3ccccc3CC2C)n1 (configuration not stated)	0	-29	44*	11	6
O=C(NN1CCN(Cc2ccccc2)CC1)c1ccc(Cl)cc1	2	-38	67*	-27	0
CC(=O)N1CCc2[nH]c3ccccc3c2C1	0	0	-27	-5	-2
O=C(NC(=S)NC1CCN(Cc2ccccc2)CC1)c1ccc(F)cc1	3	18	7	-20	-6
Cc1cc(C)n(C(=O)C(C)N2C(=O)c3ccccc3C2=O)n1 (configuration not stated)	-1	31*	-7	-2	-2
CCCCCCC(O)(c1ccc(OC)cc1)C(CN1CCOCC1)c1ccccc1 (configuration not stated)	1	5	31*	-16	-3
O=C(Nc1ccccc1C(=O)O)c1cccc(NC(=O)c2ccccc2Cl)c1	1	0	17	64*	6
c1ccc(Cn2nnnc2C(c2cccs2)N2CCSCC2)cc1 (configuration not stated)	0	-13	33*	-11	-2
CC(C)(C)OC(=O)N1CCC(CNC(=O)c2ccc(F)cc2F)CC1	0	2	-3	0	3
COc1ccc(CN2CCN(Cc3ccco3)CC2)cc1	x	x	x	-10	0
Cc1ccc(SC[C@H](c2ccccc2)N2CCN(C)CCC2=O)cc1	-1	1	38*	-20	-3
CCOC(=O)c1cnc2ccc(C(=O)OC)cc2c1Nc1ccc(OCc2ccccc2Cl)cc1	2	11	x	x	x
O=C(NCC1CCCO1)c1cc(S(=O)(=O)N2CCOCC2)ccc1Cl (configuration not stated)	0	-3	-15	-12	-4
Cc1ccc(CN2CCN(Cc3cccn3-c3ccccn3)CC2CCO)cc1 (configuration not stated)	-1	-18	-6	-13	-2
Cc1ccc(OC(=O)c2cc(-c3ccccc3)nc3ccc(C)cc23)cc1	2	6	x	x	x
COc1ccc(CCNC(=O)c2cn(C)c3ccc(S(=O)(=O)N4CCOCC4)cc3c2=O)cc1OC	-3	6	40*	-3	1
Nc1c(N(CCC2=CCCCC2)C(=O)CCCOc2ccccc2)c(=O)[nH]c(=O)n1Cc1ccccc1	1	7	33*	5	2
CCOC(=O)c1oc2ccc(S(=O)(=O)n3nc(-c4ccc(C)cc4)cc3N)cc2c1C	0	2	35*	0	-30
CN(C1CCCC1)C1CCN(C(=O)CNC(=O)/C=C/c2ccc(F)cc2)CC1	2	-3	85*	-3	-2
COc1ccc(-c2cc(=O)oc3cc(OC(C)C(=O)NC(Cc4c[nH]c5ccc(O)cc45)C(=O)O)ccc23)cc1 (configuration not stated)	5	-5	-22	-14	4
Cc1ccc2c(c1)C(C)CC(C)(C)N2C(=O)CN1CCN(C)CC1 (configuration not stated)	-1	-20	36*	-31	-5
COc1ccc(OC)c(NC(=O)CCN2CCN(c3ccccc3F)CC2)c1	-1	18	-12	1	u
Clc1ccccc1/C=N/N1CCN(Cc2ccccc2)CC1	0	-7	-9	-6	0
O=C(O)c1cc(=O)n(Cc2ccccc2)c(=O)[nH]1	1	12	9	-8	0

Compound activity as filed in PubChem.
